These results are taken from PubChem BioAssay (NCI).

About 83,000 compounds went through this panel and 20% of them were active in at least one assay; those are over-represented in the sample as a whole.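 Note: values are percent growth. 100 is the growth of untreated cells, values between 100 and 0 indicate rising inhibition; between -100 and 0 indicates cell death.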 The source made the active and inactive calls.

The test relates to COLO 205 colon. Briefly: NCI-60 one-dose screen, 48 h (100 = growth as untreated, 0 = no growth, -100 = all killed). Conditions: 10 µM unless noted. The method, then:
Cells are grown in 96 well plates and exposed to the test compound for 48 hours. Compounds are tested at a single concentration, which is 10^-5 M for most compounds. The reported endpoint is percent growth (GI% or GIPRCNT), where numbers from 0 - 100% represent growth inhibition, and numbers from -100% - 0 represent cell death. For example, a value of 40 represents 60% growth inhibition. A value of 0 means no net growth occurred over the course of the experiment. A value of -40 indicates 40% of cells at the beginning of the experiment died by the end of the experiment. A value of -100 means all cells are dead at the end of the experiment.
NCI-60 Human Tumor Cell Lines Screen was performed using the standard one-dose NCI protocol, which is described in more detail at https://dtp.cancer.gov/discovery_development/nci-60/default.htm.
Compounds with GIPRCNT values below 10 were considered active. Activity score was based on GIPRCNT using the following formula: […]
Score is 0 for GIPRCNT values of 100 or above, 50 for GIPRCNT values of 0, and 100 for GIPRCNT values of -100.
With `Clc1ccc(Cc2nnc3sc(-c4cccnc4)nn23)cc1`, the growth was 115% (inactive).
On to `Clc1ccc2c(NCCCn3ccnc3)c3oc4ccc(Cl)cc4c3nc2c1`, for which the growth was 96.5% (inactive).
Next, `Cc1c(NC(=O)CSc2nc3sc4c(c3c(=O)n2-c2ccc(Cl)cc2)CCCC4)c(=O)n(-c2ccccc2)n1C`: 106% (inactive); `CN(C)CCCOc1c2ccc(Cl)cc2nc2c1oc1ccc(Cl)cc12`: -11.1% (active); `COc1ccc(-c2nc3ccc(-c4nnc(SCC(=O)Nc5ccc(C(C)=O)cc5)o4)cc3[nH]2)cc1`: 113% (inactive).
For the molecule `N#Cc1c(-c2ccc(Cl)cc2)nc2c(-c3ccccc3)c(Nc3ccccc3)nn2c1N`, the growth is 57% (inactive).
`CNC(=O)c1cc(-c2ccc(NC(=O)Nc3ccc(N4CCN(C)CC4)c(C(F)(F)F)c3)cc2)nc2cccnc12`: the growth was -41% (active).
The same measure for `Clc1ccc2c(NCCCN3CCOCC3)c3oc4ccc(Cl)cc4c3nc2c1`: 44.5% (inactive); for `O=C(CCN1C(=O)/C(=C/c2ccccc2F)SC1=S)N1CCOCC1`: 108% (inactive).
Regarding `COC(=O)C(Cc1ccccc1)NS(=O)(=O)/N=C1\NC(=O)NC1=C(Cl)Cl` (stereo not given), the growth was 133% (inactive).
Next, `Nc1ncc(-c2ccc3ncnc(N4CCc5cc(F)c(Cl)cc54)c3c2)cc1CO`: -21.9% (active); `O=C(N/N=C/c1ccc([N+](=O)[O-])o1)c1[nH]c2ccc(Br)cc2c1-c1ccccc1`: 5.51% (active).
`CC(O)C(NC(=O)C1CCCN1C(=O)CNC(=O)C1CC(=O)NCC(=O)NC(Cc2c[nH]c3ccccc23)C(=O)NC(Cc2ccc(O)cc2)C(=O)NCC(=O)NC(CO)C(=O)NC(CCC(N)=O)C(=O)NC(Cc2c[nH]c3ccccc23)C(=O)N1)C(=O)NCC(=O)NC(CCC(N)=O)C(=O)NC(CCCNC(=N)N)C(=O)NC(CC(=O)O)C(=O)O` (stereo not given): the growth is 109% (inactive).
`CC(C)(O)c1cncc(-c2ccc3ncnc(N4CCc5cc(F)c(Cl)cc54)c3c2)c1`: the growth was 30.1% (inactive).
Take `CN(C)CCCNc1c2ccccc2nc2c1oc1ccc(Cl)cc12`: the growth is 14.5% (inactive).
Regarding `Nc1nc(N)c2c(n1)NC(c1ccc(C(F)(F)F)cc1)CC(c1ccc(Nc3nc(NCCO)nc(Nc4ccc(Cl)cc4)n3)cc1)=N2` (stereo not given), the growth is 5.02% (active).
Next, `O=C1/C(=C/C2=Cc3ccccc3OC2)SC(=S)N1c1ccc(F)cc1`: 107% (inactive); `Fc1ccc(-c2nc(C(Cl)Cl)nc3cc(-c4ccccc4)nn23)cc1`: -76.3% (active); `CCOC(=O)c1c(Nc2ccccc2)nn2c(N)c(C#N)c(-c3ccccc3)nc12`: 87.4% (inactive).
With `COC(=O)c1ccc(NC(=S)N2CCc3ccc([N+](=O)[O-])cc3C2)cc1O`, the growth was 105% (inactive).
In the case of `Cc1sc2nc(NCc3ccccc3Cl)[nH]c(=O)c2c1C`, the growth is 113% (inactive).
As for `CSCCC(C(=O)O)N1C(=O)/C(=C/c2ccc(O)c(O)c2)SC1=S` (stereo not given), the growth was 123% (inactive).
With `CCOC(=O)c1csc(NC(=O)CSc2nc3sc4c(c3c(=O)n2-c2ccc(Cl)cc2)CCCC4)n1`, the growth is 133% (inactive).
Next, `COc1ccc(-c2csc(N/N=C/c3c(-c4ccc(S(C)(=O)=O)cc4)nc4ccccn34)n2)cc1`: 120% (inactive); `CC(C)(C)OC(=O)N1C(=O)c2c(c3c4ccccc4[nH]c3c3ccc4ccccc4c23)C1=O`: 68.1% (inactive); `COc1cccc(NC2=CC(=O)C(C)=C(C)C2=O)c1`: 103% (inactive).
With `Nc1c(C(=O)Nc2ccc(Cl)cc2)sc2nc(-c3cnccn3)cc(-c3cccs3)c12`, the growth is 95.7% (inactive).
In the case of `Cn1cc(-c2cc(N)n3nc(-c4cn(C)c5ccc(Cl)cc45)cc3n2)c2cc(Cl)ccc21`, the growth is 119% (inactive).
As to `N[C@@H](Cc1cn(-c2c3ccccc3nc3ccccc23)nn1)C(=O)O`, the growth was 109% (inactive).
Next, `COc1cc(/C=C/C(=O)c2cc(OC)c(OC)c(OC)c2)ccc1Oc1nc(NCCO)nc(N2CCOCC2)n1`: 3.69% (active); `CCCC(=O)NC(c1cccc(N(C)C)c1)c1cc(C)c2cccnc2c1O` (stereo not given): 88% (inactive).
`CC(C)Sc1nc(Nc2ccc(S(N)(=O)=O)cc2)c(C#N)c(-c2ccc(F)cc2)n1`: the growth is 79% (inactive).
`C/C(=N\NC(N)=O)c1c(O)sc(=O)[nH]c1=O`: the growth was 108% (inactive).
Regarding `CC(=O)Oc1ccccc1C(=O)Nc1ccc(C(=O)/C=C/c2cccs2)cc1`, the growth was 126% (inactive).
With `COc1ccccc1C(=O)CSc1nc(Nc2ccc(S(N)(=O)=O)cc2)c2ccccc2n1`, the growth is 107% (inactive).
Next, `O=C1c2c(c3c4cccnc4[nH]c3c3ccc4ccccc4c23)C(=O)N1CCO`: 78.4% (inactive); `C#Cc1nc(C2=C(C)C(O)CC2)cs1` (stereo not given): 118% (inactive).
The same measure for `N#Cc1ccc(/C=N/NC(=O)c2[nH]c3ccc(Br)cc3c2-c2ccccc2)s1`: -13.3% (active); for `O=C(NNc1nc2cc(F)ccc2n2c(CN3CC4(COC4)C3)ccc12)c1cnccn1`: 20.2% (inactive).
For the molecule `Cc1nc(-c2cc3ccccc3oc2=O)ccc1C(=O)/C=C/c1ccccn1`, the growth was 94.7% (inactive).
